High-throughput results deposited in PubChem by National Center for Advancing Translational Sciences (NCATS).
A selection: hits, their analogues and other compounds. The true share with any hit is near 6.5%.
LASV entry inh = inhibitors of Lassa virus binding or cell entry | Lassa virus pseudotype entry inhibition, cell reporter | Potency, µM (highest dose often 37.9 µM), without a hit: at the highest dose activity change, negative = inhibition, actives largely listed as inhibitors | 1.2% of 300,000 active | AID 540256; calls by dose curve; tested in HEK293 cells; also: potency is read from the fitted curve at half-maximal effect; nearly all actives have a fitted effect of over 50% in size
MARV entry inh = inhibitors of Marburg virus binding or cell entry | Marburg virus pseudotyped entry inhibition, cell reporter | Potency, µM (highest dose often 37.8 µM), for inactives: at the highest dose activity change, negative = inhibition, usual class: inhibitors | 1.8% of 300,000 active | AID 540276; calls by dose curve; tested in HEK293 cells; also: potency is read from the fitted curve at half-maximal effect
HCMV antiviral = human cytomegalovirus inhibition; 4.5% of 410,000 active; AID 1259415; HFF cells, HCMV-luciferase reporter, 72 h; hits give low values; activity change, negative = inhibition, % at 57.5 µM; in the data active = activity change below about -60%; inconclusive = no clear call, values can overlap the other calls; inactive = above about -39%
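Compounds were evaluated in HFFs infected with an HCMV luciferase reporter virus (MOI 1 PFU/cell). Luciferase in lysates collected 72 h post infection served as the replication measure.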
FMDV inh = foot and mouth disease virus antiviral activity; FMDV antiviral cell-based qHTS; Potency, µM (titrated, usually from 57.9 µM), without a hit: at the highest dose activity change, negative = inhibition, usual class: inhibitors; 1.2% of 410,000 active; calls by dose curve; tested in HEK293T cells; also: read-out not given here; potency is read from the fitted curve at half-maximal effect; nearly all actives have a fitted effect of over 45% in size
VACV Venus inh = vaccinia inhibition (Venus reporter); Vaccinia virus Venus reporter expression, fluorescence; Potency, µM (doses to about 36.5 µM), inactives show at the top dose activity change, negative = inhibition, usual class: inhibitors; 0.46% of 330,000 active; calls by dose curve; tested in A549 cells; also: potency is read from the fitted curve at half-maximal effect; nearly all actives have a fitted effect of over 30% in size
Vaccinia mCherry = inhibitors of vaccinia virus infection (mCherry reporter signal) | Potency, µM (highest dose often 36.5 µM), inactives show top-dose activity change, negative = inhibition, hits mostly inhibitors | Vaccinia virus mCherry reporter infection, fluorescence | 0.63% of 310,000 active; calls by dose curve; tested in A549 cells; also: potency is read from the fitted curve at half-maximal effect; nearly all actives have a fitted effect of over 35% in size
Numbers without * were called inactive; i = inactive; ? = inconclusive; nt = no result given; + = active, no number; ! = not confirmed by another sample; [ ] = another dose, or the depositor's remark. % is scaled to controls: 0 for no effect and ±100 for the full control effect.

SMILES	LASV entry inh	MARV entry inh	HCMV antiviral	FMDV inh	VACV Venus inh	Vaccinia mCherry
C=CC[C@@H]1C=C[C@H](ON=C2c3cc(OC)ccc3O[C@H](c3cccc(OC)c3)[C@@H]2O)[C@H](CO)O1	nt	-5%[14.2 µM]	nt	nt	nt	nt
COc1ccccc1C1CCN(Cc2ccc3ccccc3c2)CC1	7%	7.1µM*	-67*	?	-12%	-20%
CC(=O)c1ccc(NC(=O)CSc2nc(C3CCCC3)nc3c2c(=O)n(C)c(=O)n3C)cc1	2%[46.1 µM]	nt	2	?	-21%	-17%
CCOC(=O)CSc1nnc(Cc2ccccc2)n1-c1cccc(Cl)c1	-1%	17%	nt	4%	nt	nt
COc1ccc(COC(=O)N/N=C2/C[C@@H](O)[C@@H](O)[C@@H]3[C@@H]4C(=O)N(Cc5ccccc5)C(=O)[C@H]4CC[C@H]23)cc1	nt	-25%[14.2 µM]	nt	nt	nt	nt
COc1ccc(CN(Cc2ccccc2)C(=O)COC(C)=O)cc1COc1ccc(NC(C)=O)cc1	nt	nt	nt	nt	-20%	i
Cc1nn(Cc2ccc(C(=O)Nc3ccccc3C(F)(F)F)o2)c(C)c1Br	?	?	-10	-3%	nt	nt
COc1ccc(F)cc1-c1cc(NC=O)c2ncc(-c3cc(OC)c(OC)c(OC)c3)n2c1	nt	nt	-76*	32µM*	?	?
Cc1cc(S(=O)(=O)N2CCN(c3ccccc3F)CC2)ccc1-n1cnnn1	-2%	?	-77*	?	-28%	-28%
COc1ccc(NC(=O)Cn2c(=O)n(CCC(=O)NCc3ccccc3OC)c(=O)c3ccccc32)cc1Cl	-5%[46.1 µM]	10%[46.1 µM]	7	?	-27%	-22%
O=C1CCCC=C1C(O)COCc1ccccc1 (centres undefined)	nt	3%[14.2 µM]	nt	nt	nt	nt
O=C(CCN1C(=O)COc2ccccc21)N1CCN(c2ccccn2)CC1	?	9%	-73*	nt	-8%	-19%
O=C1N=C(N2CCc3ccccc3C2)S/C1=C\c1cccc(O)c1	21µM*	24%	8	6%	-17%	-14%
O=C(OC(C(=O)Nc1ccc([N+](=O)[O-])cc1Br)c1ccccc1)c1ccccc1 (centres undefined)	-2%	3.5µM*	-33	19%	-12%	-14%
O=C(c1cn[nH]c1)N1CCc2c([nH]c3ccccc23)C1c1c(F)cccc1Cl (centres undefined)	?	?	26	-7%	-15%	10µM*
CCN(CC)S(=O)(=O)c1ccc2c(c1)N(CC(=O)NCCCN1CCN(c3ccccc3F)CC1)C(=O)CO2	2%[46.1 µM]	?	-12	-3%	-12%	-13%
CC(=O)c1ccccc1OCC(O)CN1CCN(CCN2C(=O)c3cccc4cccc(c34)C2=O)CC1 (centres undefined)	?	?	-65*	28µM*	?	-21%
CC(=O)c1sc(N/N=C\c2ccccc2O)nc1C	?	?	27	13%	-26%	5µM*
O=C(C[n+]1ccccc1)c1ccc(-c2ccccc2)cc1	22%	-29%[46.1 µM]	2	-7%	-12%	-8%
COc1ccc(NC(=S)N(CCC(C)C)C2CCN(C(C)C)CC2)cc1Cl	?	?	-62*	-23%	-22%	-21%
COc1cc2c(C(=O)N3CCN(c4ccccc4)CC3)c(C)oc2cc1Br	?	?	-5	20µM*	?	?
COc1cc(C2C(=O)N(C3CCCCC3)CC(=O)N2C2CCCCC2)ccc1OC(C)C (centres undefined)	-13%[46.1 µM]	nt	-16	-21%	0%	-9%
CO[C@H]1[C@H](NC(=O)c2ccco2)c2ccccc2C12CCN(Cc1cnn(-c3ccccc3)c1)CC2	nt	nt	nt	17%	-17%	-24%
O=c1[nH]cnc2c1ccn2C1OC(CO)C(O)C1O (centres undefined)	nt	nt	-69*	-14%	-26%	?
Cc1ccc2c(c1)CN(CCNC(=O)c1n[nH]c3c1CCCC3)CC(C)O2 (centres undefined)	nt	nt	nt	3%	-6%	-10%
SMILES	LASV entry inh	MARV entry inh	HCMV antiviral	FMDV inh	VACV Venus inh	Vaccinia mCherry
CN1CCCN(C(=O)[C@@H]2C[C@@H](Sc3nc4ccccc4[nH]3)CN2Cc2ccc(OC(F)(F)F)cc2)CC1	nt	nt	nt	-13%	-9%	-24%
COc1cc(/C=C/c2c([N+](=O)[O-])c(=O)n(C)c(=O)n2C)cc(OC)c1OC	?	-21%	-67*	nt	-13%	-27%
Clc1nc2ccccc2cc1/C=N/Nc1nc2ccccc2[nH]1	?	-6%	161	4%	-19%	-18%
COc1ccc(OC)c([C@H]2C(C(=O)c3sc(C)nc3C)=C(O)C(=O)N2CCN2CCOCC2)c1	nt	-11%[46.1 µM]	nt	nt	nt	nt
CCOc1ccc(NC(=O)CSc2nc3ccsc3c(=O)n2CCCCCC(=O)O)cc1	-24%[46.1 µM]	nt	+!	-1%	-5%	-8%
Cc1sc(NC(=O)c2cccs2)nc1-c1ccccc1	-3%	?	114	?	nt	nt
COc1ccccc1C(=O)Nc1ccc2c(c1)CCCN2C(=O)c1cccs1	?	?	-60*	0%	-21%	i
O=C(Cc1nc(-c2ccc([N+](=O)[O-])cc2)cs1)Nc1ccccc1	-2%	4%	-92*	?	nt	nt
Cc1ccc(S(=O)(=O)N2CCN(c3nc(-c4cncnc4)nc4ccccc34)CC2)cc1	nt	nt	nt	nt	-12%	i
O=C(CCc1c[nH]c2ccccc12)N1CCN(c2ccc(O)cc2)CC1	?	?	-65*	17%	?	?
Cn1c(=O)c2c(nc(N3CCOCC3)n2Cc2ccccc2F)n(C)c1=O	-1%[46.1 µM]	-3%[46.1 µM]	-104*	-9%	-5%	-4%
CCCN(C(=O)Cn1nc(Cc2ccncc2)c2ccccc2c1=O)c1ccccc1C	?	?	-62*	2%	-4%	-11%
CCC1Sc2ccc(S(=O)(=O)Nc3ccc(OC)cc3)cc2NC1=O (centres undefined)	nt	nt	-11	1%	nt	nt
COc1ccc(-n2c(CNC(=O)c3c(-c4ccccc4)noc3C)nnc2SC)cc1	nt	nt	nt	-14%	-9%	i
Cc1cccc2sc(N(CCN(C)C)C(=O)/C=C/c3cccs3)nc12	?	?	-77*	?	?	-26%
CN(C)c1ccc(/C=C(\Cl)c2nc3ccccc3s2)cc1	?	?	nt	10µM*	-14%	i
CCCn1cnc2c(SCc3ccccc3Cl)nc(N)nc21	11µM*	7.1µM*	?	6%	-20%	-17%
CCOCCc1nn2c(=O)cc(CSCC(=O)Nc3cc(C)cc(C)c3)nc2s1	?	-11%[46.1 µM]	-62*	1%	4%	-4%
O=C(CCl)NCc1c(Cl)cccc1-n1cccc1	?	?	-98*	0%	nt	nt
COCCN1C(=O)NC(c2ccccc2)C(C(=O)OC)=C1C (centres undefined)	nt	8%[14.2 µM]	nt	nt	nt	nt
Cc1ccc(CN2CCN(Cc3ccccc3)CC2)cc1	nt	nt	22	-25%	nt	nt
COc1ccc(NC(=O)c2ccc(-c3ccccc3)cc2)cc1NS(=O)(=O)c1ccc(F)cc1	?	?	-95*	?	?	-30%
CCOc1ccccc1CNC(=O)c1cc2c(=O)n(Cc3ccco3)ccc2nc1C	-11%[46.1 µM]	nt	-14	-17%	-16%	-14%
CCN(CC)S(=O)(=O)c1cc(NC(=O)CSc2nc3c(cc2C#N)C(=O)CC(C)(C)C3)ccc1C	?	?	-85*	?	-15%	-27%
